phage Ecoli inh: E. coli growth loss with phage present | inhibition, % at 11.9 µM | hit rate 0.26% among 360,000 | growth absorbance; in the data active = inhibition above about 11%
E coli growth-1: counter-screen for AddAB inhibitors: E. coli growth inhibition | E. coli V3065 growth, OD600 absorbance, 18 h | inhibition, % at 11.9 µM | hit rate 0.27% among 330,000 | AID 449728;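 active = inhibition above the campaign's mean inhibition across all tested compounds plus 3 SD, cut at about 9.9% in these data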;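 also: uninfected addAB+ strain grown without phage in ampicillin broth; 0% = DMSO wells and 100% = ciprofloxacin 0.95 µg/ml wells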
E coli growth-2: blocks Escherichia coli growth. OD600, 23 h; active compounds read low. OD600 absorbance (test concentration not listed). hit rate 0.21% among 330,000;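 active = OD600 absorbance below the run mean of sample wells minus 3.6 SD, in any replicate, cut at about 0.56 in these data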
Tat export inh: blocks Tat-dependent protein export in E. coli | AID 488895 | E. coli MC4100 TorA-mCherry Tat export, fluorescence | inhibition, % at 10 µM | hit rate 0.036% among 340,000;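 active = mean replicate inhibition at least 50% and at least half of replicates individually reaching 50%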;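 also: exported cargo escapes ClpAP degradation while cytoplasmic cargo is degraded and loses fluorescence; 0% = median of neutral control wells and 100% = median of NaSCN control wells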
AddAB inh: less growth of phage-infected E. coli with AddAB; E. coli expressing H. pylori AddAB, absorbance growth; inhibition, % at 11.9 µM; hit rate 0.29% among 330,000; in the data active = inhibition above about 12%;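 also: 0% = vehicle wells of infected cells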
* hit, by the source's call; i = inactive; nt = not tested or not shown. Rows were chosen to be rich in hits. Some 0.5% of all compounds tested hit in one or more screens of this group.

SMILES | phage Ecoli inh | E coli growth-1 | E coli growth-2 | Tat export inh | AddAB inh
CC(C)S(=O)(=O)c1csc(NC(=O)Nc2ccc(Cl)cc2)c1 | 8 | 4 | 0.47* | 1 | 7
COc1nccnc1NS(=O)(=O)c1ccc(N=Cc2c(C)[nH]n(-c3ccc(Cl)cc3)c2=O)cc1 | 6 | 5 | 0.68 | nt | 3
COc1ccc(C(NC(=O)c2cccnc2)c2cc(Cl)c3cccnc3c2O)cc1OC (stereo unspecified) | 20* | 23* | 0.67 | -6 | 25*
Cc1[nH]n(-c2ccc([N+](=O)[O-])cc2)c(=O)c1C=NN1CCOCC1 | nt | nt | 0.71 | nt | nt
Cc1ccc(-c2csc(N=C(N)N)n2)c(C)c1 | 2 | -3 | 0.44* | nt | -1
COc1cccc(/C=N/Nc2ccc([N+](=O)[O-])cc2)c1O | 1 | -1 | nt | -15 | 0
CCC1OC(=O)C(C)C(OC2C[C@@](C)(OC)C(O)C(C)O2)C(C)C(OC2OC(C)CC(N(C)C)C2O)[C@](C)(OC)CC(C)C(=O)C(C)C(O)[C@]1(C)O (stereo partly specified) | nt | nt | 0.39* | nt | nt
Cc1c(C)c2cccnc2c2ncccc12 | nt | 47* | 0.25* | 1 | 47*
Cc1ccnc2c1ccc1ccccc12 | 3 | 2 | 0.6 | 0 | 2
CC(C)c1ccc2c(c1)CCC1C(C)(CN)CCCC21C (stereo unspecified) | 9 | -1 | 0.48* | -8 | 4
CC(=NNC(=O)c1ccc(NS(=O)(=O)c2cccs2)cc1)c1ccncc1 | nt | nt | 0.66 | nt | nt
CC[C@H]1OC(=O)[C@H](C)[C@@H](O[C@H]2C[C@@](C)(OC)[C@@H](O)[C@H](C)O2)[C@H](C)[C@@H](O[C@@H]2O[C@H](C)C[C@H](N(C)C)[C@H]2O)[C@](C)(O)C[C@@H](C)C(=NOCOCCOC)[C@H](C)[C@@H](O)[C@]1(C)O | 10 | 11* | nt | 3 | 9
CCN1/C(=C/c2ccc3cc(C)cc(C)c3[n+]2CC)Sc2cc(C)ccc21 | 11 | nt | 0.12* | -2 | nt
CCCCCCCCCCCCCCCC(O)C[N+](C)(C)CCO (stereo unspecified) | 3 | nt | nt | 52* | nt
CC(C)CC1CN=C(Nc2ccccc2)N1CCCCc1ccccc1 (stereo unspecified) | nt | nt | 0.67 | nt | nt
O=C(Nc1ccc(Cl)cc1)NN1CCCCCC1 | 3 | nt | 0.62 | 6 | nt
CCOc1ccc(NC(=O)Nc2cc(OCC(F)(F)F)cc(OCC(F)(F)F)c2)cc1 | 2 | -1 | 0.7 | 7 | 2
CCCc1cc(=O)n2[nH]cc(-c3ccc(Cl)cc3)c2n1 | -5 | nt | 0.35* | -3 | nt
COc1cc(C=C2NC(=O)NC2=O)cc(Br)c1OCc1ccccc1 | nt | nt | 0.68 | nt | nt
O=C(CNCc1ccccc1Cl)Nc1cc(S(=O)(=O)N2CCOCC2)ccc1Cl | -1 | 1 | 0.63 | 1 | 0
O=C1CN(N=Cc2ccc([N+](=O)[O-])o2)C(=O)N1 | nt | nt | 0.46* | nt | nt
C=Cn1cc[n+](CC(=O)c2ccc(-c3ccccc3)cc2)c1 | 6 | 13* | 0.68 | 2 | 11
Cc1cc(Nc2ccc(Cl)cc2)nc(NCc2ccccc2)n1 | 4 | 5 | 0.41* | -9 | 3
CCCC[n+]1ccn(-c2nc3ccccc3nc2[N-]S(=O)(=O)c2ccccc2)c1 | 1 | 0 | 0.71 | 7 | 3
O=C(Nc1ccncc1)Nc1ccc(Cl)cc1 | 7 | 1 | 0.52* | 9 | -1
SMILES | phage Ecoli inh | E coli growth-1 | E coli growth-2 | Tat export inh | AddAB inh
CCCCCC(=O)NNC(=S)NC(C)=O | -8 | 0 | 0.48* | -2 | -2
CN1CC2C(c3ccccc3)C3(c4ccccc4)CC2(C3)C1c1ccccc1 (stereo unspecified) | nt | nt | 0.69 | nt | nt
Cc1nnc(NCc2cccc(Cl)c2)c2ccccc12 | 1 | 1 | 0.63 | 1 | 3
O=C(NCC1CC1)C1CC1C(NP(=O)(c1ccccc1)c1ccccc1)c1ccccc1 (stereo unspecified) | nt | nt | 0.68 | nt | nt
COc1ccc(C(O)=C2C(=O)C(=O)N(CCN(C)C)C2c2ccc(OC)c(OC)c2)c(C)c1 (stereo unspecified) | nt | nt | 0.71 | nt | nt
CCOC(=O)CC1c2cc(F)ccc2S(=O)(=O)N1C(C)C (stereo unspecified) | nt | nt | 0.69 | nt | nt
Cc1ccc(CC(NC(=O)c2ccccc2)C(=O)NC(Cc2ccccc2)C(=O)O)cc1 (stereo unspecified) | 2 | 0 | 0.71 | -10 | 3
c1ccc(CCNc2ccnc3cc4ccccc4cc23)cc1 | 3 | nt | 0.5* | 2 | nt
C/C(C=NNc1nc2ccccc2[nH]1)=C\c1ccccc1 | nt | nt | 0.51* | nt | nt
CCn1cc(C(=O)O)c(=O)c2cnc(N3CCN(C(=S)NC(=O)c4ccc(OC)cc4)CC3)nc21 | 1 | 6 | 0.43* | 1 | 7
CN(C)S(=O)(=O)c1ccc(NC(=O)c2ccc(Br)o2)cc1 | nt | 9.8* | 0.64 | -1 | 7
CC(=NNC(=O)C(O)(c1ccccc1)c1ccccc1)c1ccc([N+](=O)[O-])o1 | nt | nt | 0.71 | nt | nt
C=CCOc1cccc(C=C2C(=O)N(Cc3ccc(C)cc3)C(C)=C2C(=O)OC)c1 | nt | nt | 0.72 | nt | nt
C=CC[n+]1ccc(/C=C2\C=Cc3cc(C)ccc3N2CC)c2ccccc21 | nt | nt | 0.44* | -173 | nt
CO[C@@]1(NC(=O)C2SC(=C(C(N)=O)C(=O)O)S2)C(=O)N2C(C(=O)O)=C(CSc3nnnn3C)CSC21 (stereo partly specified) | nt | nt | 0.061* | nt | nt
CC(C)CC1CN=C(N)N1CC1CCCN1CC(C)N1CC(Cc2ccccc2)N(CCc2ccc(Cl)c(Cl)c2)C1=N (stereo unspecified) | nt | nt | 0.2* | nt | nt
CC(=O)c1ccc(NC(=S)Nc2ccc(Br)c(Cl)c2)cc1 | 9 | 1 | 0.51* | -13 | 1
CS(=O)(=O)c1ccc(C(O)C(CO)NC(=O)C(Cl)Cl)cc1 (stereo unspecified) | nt | nt | 0.38* | nt | nt
O=C(CNC(=S)N(CCCN1CCOCC1)Cc1cccs1)N1CCCC1 | 2 | 1 | 0.54* | -4 | 1
CC=C(C)C(=O)Nc1cccc(C2=NOC3(C2)CC(C(N)=O)N(C(=O)c2cc([N+](=O)[O-])cc([N+](=O)[O-])c2C)C3)c1 (stereo unspecified) | nt | nt | 0.7 | nt | nt
CCCCCCCCCCCCCCCC(=O)OCC(COP(=O)([O-])OCC[N+](C)(C)C)OC(=O)CCCCCCCCCCCCCCC (stereo unspecified) | nt | nt | 0.69 | nt | nt
Fc1ccc(NC(=S)Nc2ccc(Cl)cc2)cc1 | 6 | -1 | 0.52* | 7 | 1
Oc1ccc(Cl)c2cccnc12 | 1 | nt | 0.29* | 1 | nt
CCCCOC1NC(=O)NC(=O)C1(F)C(=O)OCC (stereo unspecified) | 6 | nt | nt | nt | nt
Cc1cc(C)nc(NS(=O)(=O)c2ccc(N=NN(C)C)cc2)n1 | 1 | 0 | 0.68 | -12 | 3
CCC(C)C1CN(C(C)CN2CCCC2CN2C(N)=NCC2Cc2ccccc2)C(=N)N1CCc1ccc(Cl)c(Cl)c1 (stereo unspecified) | nt | nt | 0.57 | nt | nt
CCCOc1ccc(C(=O)NNC(=S)NC(=O)CC)cc1 | 4 | -1 | 0.4* | -29 | -2
COc1ccc([N+](=O)[O-])cc1NC(=O)C(C)OC(=O)C1CCCC1 (stereo unspecified) | 0 | 1 | 0.66 | -2 | 0
CCC(C)C(C(=O)NCCCCCCCCCCC(=O)N1CCN(C(=O)OC(C)(C)C)CC1)n1cc(CCCCCNC(=O)OC(C)(C)C)nn1 (stereo unspecified) | nt | nt | 0.71 | nt | nt
COc1ccccc1NC(=O)COc1ccc(C=Nn2cnnc2)cc1OC | nt | nt | 0.69 | nt | nt
